In the supplement of paper PMC10127200:
Counter-ions that a name gives are not always drawn.

Tests used:
Test in all cases: Euclidean distance of Cell Painting phenotypic profile (signed KS, 77 features) to DMSO centroid (dimensionless distance); 5 or 10 uM (library dependent); higher = stronger phenotypic change vs DMSO (phenoactivity)
Conditions in all cases: 48 h
786-O = system: 786-O
Method in brief: (§1)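 Harmony extracted 77 features from 20X confocal images (9 fields/well) of stained cells, scoring each as a signed Kolmogorov-Smirnov statistic against same-plate vehicle wells. The cells, five cancer lines and a healthy fibroblast line, had received library compounds for 48 h at 10 or 5 uM depending on library, with 0.1% DMSO final. Phenoactivity is the Euclidean distance from each plate-position-corrected, correlation-weighted, top-dose replicate-averaged profile to the median vehicle profile.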

A549 = system: A549
Method in brief: as §1

DU145 = system: DU145
Method in brief: as §1

FB = system: FB
Method in brief: as §1

HEPG2 = system: HEPG2
Method in brief: as §1

OVCAR4 = system: OVCAR4
Method in brief: as §1

SMILES	Euclidean distance (786-O)	Euclidean distance (A549)	Euclidean distance (DU145)	Euclidean distance (FB)	Euclidean distance (HEPG2)	Euclidean distance (OVCAR4)
CC[C@H]1OC(=O)[C@H](C)[C@@H](O[C@H]2C[C@@](C)(OC)[C@@H](O)[C@H](C)O2)[C@H](C)[C@@H](O[C@@H]2O[C@H](C)C[C@H](N(C)C)[C@H]2O)[C@](C)(O)C[C@@H](C)C(=O)[C@H](C)[C@@H](O)[C@]1(C)O [Erythromycin]	1.41	1.02	1.69	1.16	3.29	1.43
Cc1cc(NS(=O)(=O)c2ccc(N)cc2)nc(C)n1 [sulfaisodimidine]	0.897	0.563	0.503	0.948	0.529	0.686
Oc1nc(-c2ccc(C(F)(F)F)cc2)nc2c1CSCC2	0.915	1.5	1.11	0.913	0.766	1.15
C[C@@H](O)[C@H]1C(=O)N2C(C(=O)O)=C(S[C@@H]3CN[C@H](C(=O)N(C)C)C3)[C@H](C)[C@H]12 [Meropenem Trihydrate]	1.26	1.2	0.738	0.87	1.01	0.913
CC(C)(C)C(=O)Oc1ccc(S(=O)(=O)Nc2ccccc2C(=O)NCC(=O)O)cc1 [Sivelestat sodium tetrahydrate]	0.925	0.568	1.32	1.57	0.892	1.28
O=C(O)CNC(=O)c1ncc(-c2cccc(Cl)c2)cc1O [Vadadustat]	1.08	1.97	2.71	1.67	0.8	2.35
CC(C)C[C@H](NC(=O)[C@@H](NC(=O)c1cccc(-c2ccccc2)n1)[C@@H](C)O)B(O)O	4.27	4.06	4.4	3.55	4.77	5.53
Cc1cnc(C(=O)N[C@H]2CCCCC/C=C\[C@@H]3C[C@@]3(C(=O)NS(=O)(=O)C3CC3)NC(=O)[C@@H]3C[C@@H](Oc4nc5ccccc5c5ccccc45)CN3C2=O)cn1 [Paritaprevir (ABT-450)]	1.48	1.53	1.52	1.17	0.513	1.39
C=CC[N+]1([C@H]2C[C@H]3[C@@H]4CC[C@H]5C[C@H](O)[C@@H](N6CCOCC6)C[C@]5(C)[C@H]4CC[C@]3(C)[C@H]2OC(C)=O)CCCC1 [Rocuronium Bromide]	1.59	1.12	1.92	1.08	0.685	1.25
Cc1ccc(Sc2cncc3sc(C(N)=O)cc23)cc1	1.1	1.05	0.78	1.61	1.24	0.995
C[N+](C)(C)CCO.[Cl-] [Choline Chloride]	0.795	0.549	0.73	0.801	0.682	1.46
C#C[C@]1(O)CC[C@H]2[C@@H]3CCC4=Cc5oncc5C[C@]4(C)[C@H]3CC[C@@]21C [Danazol]	1.02	1.02	1.43	0.594	1.3	1.02
CC1=C(C(=O)O)N2C(=O)[C@@H](NC(=O)[C@H](N)c3ccc(O)cc3)[C@H]2SC1 [Cefadroxil hydrate]	1.09	0.5	0.78	0.785	0.893	0.794
CCOC(=O)N1CCC(=C2c3ccc(Cl)cc3CCc3cccnc32)CC1 [Loratadine]	1.17	1.34	0.839	1.05	1.48	1.1
CCCCCCCCOc1ccccc1C(=O)Nc1ccc(C(=O)OCC[N+](C)(CC)CC)cc1 [Otilonium Bromide]	1.03	1.09	1.91	1.24	1.11	1.03
CCOc1ccc(Cc2cc([C@@H]3O[C@H](SC)[C@@H](O)[C@H](O)[C@H]3O)ccc2Cl)cc1 [Sotagliflozin (LX4211)]	1.32	1.07	1.9	0.889	0.553	0.781
NC(=O)N1c2ccccc2C=Cc2ccccc21 [Carbamazepine]	1.69	0.483	1.26	0.984	1.28	1.59
OCCOCCN1CCN(C(c2ccccc2)c2ccc(Cl)cc2)CC1 (centres undefined) [Hydroxyzine 2HCl]	1.32	0.879	1.07	0.804	1.04	1.17
CC(C)(C)NCC(O)COc1cccc2c1CC(O)C(O)C2 (centres undefined) [Nadolol]	0.954	1.38	1.88	0.792	0.849	1.11
COc1ncc(-c2ccc3nccc(-c4ccnnc4)c3c2)cc1NS(=O)(=O)c1ccc(F)cc1F	4.98	3.16	2.84	3.96	2.53	3.04
C[C@H](CCC(=O)NCCS(=O)(=O)O)[C@H]1CC[C@H]2[C@@H]3[C@@H](O)C[C@@H]4C[C@H](O)CC[C@]4(C)[C@H]3CC[C@]12C [Tauroursodeoxycholic Acid (TUDCA)]	0.663	1.8	0.772	1.04	0.686	1.23
Oc1cc(O)c(Cl)cn1 [Gimeracil]	0.868	1.07	1.6	1.25	2.06	1.53

SMILES	Euclidean distance (786-O)	Euclidean distance (A549)	Euclidean distance (DU145)	Euclidean distance (FB)	Euclidean distance (HEPG2)	Euclidean distance (OVCAR4)
CCCCCc1ccc(C)cc1O [Amylmetacresol]	0.732	0.727	0.517	0.859	0.412	0.661
CC(C)(C#N)c1ccc(N2C(=O)OCc3cnc4ccc(-c5cnc6ccccc6c5)cc4c32)cc1	3.92	2.98	0.959	0.992	0.996	4.19
CO[C@@H](C(=O)N1Cc2[nH]nc(NC(=O)c3ccc(N4CCN(C)CC4)cc3)c2C1)c1ccccc1	1.39	1.46	1.66	1.66	1.25	1.03
CCC(=O)O[C@@H]1CC(=O)O[C@H](C)C/C=C/C=C/[C@H](O)[C@H](C)C[C@H](CC=O)[C@H](O[C@@H]2O[C@H](C)[C@@H](O[C@H]3C[C@@](C)(O)[C@@H](OC(=O)CC)[C@H](C)O3)[C@H](N(C)C)[C@H]2O)[C@H]1OC [Midecamycin]	0.98	1.59	0.874	1.31	1.08	1.07
CCCN(CCc1cccs1)[C@H]1CCc2c(O)cccc2C1 [Rotigotine]	0.962	0.896	0.662	0.9	0.437	0.97
C[C@H](Nc1ccc(C#N)n(C)c1=O)c1cc2cc(Cl)ccc2[nH]c1=O [Olutasidenib (FT-2102)]	1.42	0.866	0.784	1.36	0.641	1.06
C[C@@H](O[C@H]1OCCN(Cc2nn(P(=O)(O)O)c(=O)[nH]2)[C@H]1c1ccc(F)cc1)c1cc(C(F)(F)F)cc(C(F)(F)F)c1 [Fosaprepitant dimeglumine salt]	1.86	1.37	1.18	1.21	1.4	0.995
Cc1c(S(=O)(=O)O)oc2c1C(=O)C(=O)c1c-2ccc2c1CCCC2(C)C [Tanshinone IIA sulfonate (sodium)]	0.814	0.633	1.71	1.05	0.728	1.24
CCCCOc1ccc(OCCCN2CCOCC2)cc1 [Pramoxine HCl]	1.3	0.99	1.08	0.528	0.51	1.2
N#CCNC(=O)c1ccc(-c2ccnc(Nc3ccc(N4CCOCC4)cc3)n2)cc1 [Momelotinib (CYT387)]	2.83	3.71	3.36	3.49	2.74	2.48
Cc1ccc(S(=O)(=O)c2ccc([N+](=O)[O-])o2)cc1	6.48	1.74	3.22	5.11	1.81	6.14
CC[C@@H](CO)NCCN[C@@H](CC)CO [Ethambutol 2HCl]	1.58	0.663	1.06	0.73	0.465	1.38
C#C[C@]1(O)CC[C@H]2[C@@H]3CCc4cc(O)ccc4[C@H]3CC[C@@]21C [Ethinyl Estradiol]	1.42	0.969	1.83	1.09	0.768	1.82
NS(=O)(=O)c1cc(C(=O)O)c(NCc2ccco2)cc1Cl [Furosemide]	1.62	0.823	1.83	1.25	0.788	0.747
CC(C)C[C@H](NC(=O)CNC(=O)[C@H](Cc1ccc(O)cc1)NC(=O)[C@H](CO)NC(=O)[C@H](Cc1c[nH]c2ccccc12)NC(=O)[C@H](Cc1cnc[nH]1)NC(=O)[C@@H]1CCC(=O)N1)C(=O)N[C@@H](CCCNC(=N)N)C(=O)N1CCC[C@H]1C(=O)NCC(N)=O [Gonadorelin Acetate]	1.59	1.23	0.611	1.19	0.828	1.22
Cc1c(Cc2ccc3ccccc3n2)c2cc(F)ccc2n1CC(=O)O	1.27	1.14	0.888	1.16	2.13	1.52
CNCC[C@@H](Oc1ccccc1C)c1ccccc1 [Atomoxetine HCl]	1.37	1.23	0.627	0.866	0.422	1.22
CN(Cc1ccc(C(C)(C)C)cc1)Cc1cccc2ccccc12 [Butenafine HCl]	0.641	0.57	0.938	0.74	0.375	1.15
COc1cc2ncnc(Nc3ccc(Cl)cc3F)c2cc1OC	1.46	1.74	1.56	1.26	1.51	1.01
O=C(c1ccc(OCCN2CCCCC2)cc1)c1c(-c2ccc(O)cc2)sc2cc(O)ccc12 [Raloxifene]	2.37	2.49	2.15	2.23	2.54	2.52
COC(=O)C1=C(C)NC(C)=C(C(=O)OCC(C)C)C1c1ccccc1[N+](=O)[O-] (centres undefined) [Nisoldipine]	2.53	0.958	1.95	1.86	2.21	1.43
CN1CCN(c2nc(C3=C(c4c[nH]c5ccccc45)C(=O)NC3=O)c3ccccc3n2)CC1 [Sotrastaurin]	2.18	1.58	1.36	2.47	1.37	1.2
